From PubChem BioAssay
DAX1 inh-1: NR0B1 (DAX1) inhibition; P51843; HEK293 Gal4-DAX1 luciferase reporter, luminescence; inhibition, % at 6.75 µM; hit rate 0.99% among 340,000;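 active = inhibition above the mean over all tested compounds plus 3 SD, cut at about 4.2% in these data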;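 also: inhibition shows as a rise in luminescence from relieved DAX1 repression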
Target sequence (P51843 207-470 limits assumed): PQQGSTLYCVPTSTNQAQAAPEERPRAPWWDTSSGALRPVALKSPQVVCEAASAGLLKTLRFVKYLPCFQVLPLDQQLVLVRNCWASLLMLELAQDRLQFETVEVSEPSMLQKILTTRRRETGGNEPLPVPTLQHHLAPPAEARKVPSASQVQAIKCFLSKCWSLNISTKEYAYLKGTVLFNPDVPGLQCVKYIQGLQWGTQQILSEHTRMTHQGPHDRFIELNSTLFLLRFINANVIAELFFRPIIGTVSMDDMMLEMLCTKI
hgDAF-12 ag: activates the H. glycines DAF-12 receptor ligand-binding domain | AID 687014 | activation, % at 6.8 µM | hit rate 1.8% among 370,000 | HEK293 GAL4-hgDAF12 UAS-luciferase reporter, agonist luminescence; normalized to butyrate control;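 active = activation above a cutoff set at the mean of all screened compounds plus 3 SD, cut at about 10% in these data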
ssDAF-12 act: S. stercoralis DAF-12 activation, primary screen. HEK293 ssDAF-12/GRIP1 lit1-tk-luc reporter, luminescence; % of 3 µM dafachronic acid response. activation, % at 6.8 µM. hit rate 1% among 370,000. AID 652126;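 active = activation above the mean over all tested compounds plus 3 SD, cut at about 0.9% in these data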
DAX1 inh-2: inhibitors of DAX1 repression of SF-1 activated StAR promoter; HEK293T StAR-luciferase reporter, SF-1/DAX-1 repression relief; inhibition, % at 6.8 µM; hit rate 1.1% among 370,000; AID 652010;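 active = inhibition above the mean over all tested compounds plus 3 SD, cut at about 3.6% in these data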;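 also: higher inhibition means more luminescence from relief of DAX-1 repression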
hcDAF12 agonist: H. contortus DAF-12 activation, primary screen | HEK293 hcDAF-12 lit1-tk-luc reporter, luminescence; 0% DMSO, 100% Δ7-dafachronic acid | activation, % at 6.8 µM | hit rate 1.4% among 370,000 | AID 652067;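 active = activation above the mean of all tested compounds plus 3 SD, cut at about 5.5% in these data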
DAX1 conf: confirmation of human DAX1 (NR0B1) inhibitors | shares compounds with DAX1 inh-2 | HEK293T StAR-promoter luciferase reporter, SF-1/DAX-1 repression | inhibition, % at 6.8 µM | hit rate 87% among 2,400 | AID 652134;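 active = inhibition above the average of every tested compound plus 3 SD, cut at about 3.8% in these data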;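 also: active compounds raise luminescence by relieving repression of the StAR reporter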
Target sequence (P51843 whole entry, looked up): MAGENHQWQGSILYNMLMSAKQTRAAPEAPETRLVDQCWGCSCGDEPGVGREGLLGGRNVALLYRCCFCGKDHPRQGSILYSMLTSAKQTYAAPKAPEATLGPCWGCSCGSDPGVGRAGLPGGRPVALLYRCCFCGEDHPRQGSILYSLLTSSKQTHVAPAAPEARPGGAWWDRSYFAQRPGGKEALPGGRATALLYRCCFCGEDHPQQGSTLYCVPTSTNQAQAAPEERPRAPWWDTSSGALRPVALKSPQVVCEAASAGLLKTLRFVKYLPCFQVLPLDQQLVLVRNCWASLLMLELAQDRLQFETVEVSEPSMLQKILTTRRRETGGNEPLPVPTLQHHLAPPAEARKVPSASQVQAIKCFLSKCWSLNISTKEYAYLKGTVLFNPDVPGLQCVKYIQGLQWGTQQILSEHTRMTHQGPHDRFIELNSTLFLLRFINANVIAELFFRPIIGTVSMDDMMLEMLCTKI
SF1 AF2mut Luc: nonselective inhibitor or artifact in SF-1 mutant DAX1 counter-screen. shares compounds with DAX1 inh-2. HEK293 StAR-luciferase, SF-1 AF2 mutant, luminescence. inhibition, % at 6.8 µM. hit rate 78% among 2,400;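 active = inhibition above the mean of all tested compounds plus 3 SD, cut at about 3% in these data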
Hits are given with their value; 0 = inactive; - = no result given. An excerpt weighted towards active compounds, which were near 4.1% of everything screened.

SMILES | DAX1 inh-1 | hgDAF-12 ag | ssDAF-12 act | DAX1 inh-2 | hcDAF12 agonist | DAX1 conf | SF1 AF2mut Luc
CN(C)c1cccc(/C=C2\CC3(OC(=O)C4CCCC4)CCCN2C3)c1 (stereo unspecified) | - | 0 | 0 | 0 | 0 | - | -
c1ccc(OCCSc2nnnn2C2CCCCC2)cc1 | 0 | 13 | 0 | 4.5 | 0 | 11 | 8.3
COCCNC(=O)[C@]1(C#N)CC(=O)N(C)[C@@H]1c1ccccc1 | - | 0 | 0 | 0 | 0 | - | -
Clc1cccc(-c2cc3nc4c(c(NCc5ccco5)n3n2)CCCC4)c1 | 0 | 0 | 0 | 4.5 | 0 | 12 | 4.8
CCc1ccc(NC(=O)Nc2ccon2)cc1 | 0 | 0 | 0 | 4.6 | 0 | 5.6 | 5.4
COc1ccc(C(=O)Nc2nc3ccccc3[nH]2)cc1 | 0 | 0 | 0 | 0 | 0 | - | -
Cc1noc(NS(=O)(=O)c2ccc(N/C=C\C(=O)c3cccs3)cc2)c1C | 0 | 0 | 0 | 0 | 0 | - | -
CCN(CC)S(=O)(=O)c1ccc(C(=O)NCC2(N3CCOCC3)CCCCC2)cc1 | 0 | 0 | 0 | 4.6 | 0 | 0 | 0
COC(=O)CSc1nc2cc(C)ccc2cc1C#N | 4.4 | 12 | 1.2 | 5.0 | 0 | 18 | 9.3
COC(=O)C1=C(C)N(C)C(=NCc2ccc3c(c2)OCO3)NC1c1cccc(F)c1 (stereo unspecified) | - | 0 | 0 | 0 | 0 | - | -
Cc1cc(S(=O)(=O)NC(=O)[C@H]2O[C@@H](n3ccc(=O)[nH]c3=O)[C@H](O)[C@@H]2O)ccc1Br | - | 0 | 0 | 0 | 0 | - | -
C[C@@H]1CN([C@@H](C)CO)C(=O)CCCn2cc(nn2)CO[C@H]1CN(C)C(=O)C1CC1 | - | 0 | 0 | 0 | 0 | - | -
COc1ccc(N2C(=O)CC(Sc3nc(C)cc(C)n3)C2=O)cc1OC (stereo unspecified) | 0 | 0 | 0 | 0 | 0 | - | -
Cc1nc2ccc(C(=O)Nc3ccc(N(C)C)cc3)cc2s1 | 0 | 0 | 0 | 0 | 0 | - | -
COc1ccc(CCNC(=O)Cc2nn(C)c(=O)c3ccccc23)cc1OC | 0 | 0 | 0 | 0 | 0 | - | -
Cc1ccccc1-c1nnc2n1N=C(c1ccc(O)c(O)c1)CS2 | - | 0 | 0 | 5.2 | 0 | 21 | 0
CCCCCCCCN1C(=O)[C@@H](CC(=O)NCCc2ccccc2OC)C[C@@]2(C(=O)OC)C1=C[C@H](C1CCCC1)O[C@@H]2C | - | 0 | 0 | 0 | 0 | - | -
CCOC(=O)C1CCN(C(=O)c2cc3ccc(OC)cc3[nH]2)CC1 | 0 | 0 | 0 | 0 | 0 | - | -
CC(=O)c1ccc(NC(=S)N2CCCC2)cc1 | 0 | 0 | 0 | 5.1 | 0 | 0 | 0
O=C(NCCc1ccc(F)cc1)c1ccc([N+](=O)[O-])cc1 | 0 | 0 | 0 | 6.7 | 0 | 7.3 | 3.9
CCO/N=C(\N)c1[nH]ncc1Br | 0 | 0 | 0 | 0 | 0 | - | -
Cc1cc(C(=O)COC(=O)c2ccc(O)cc2O)c(C)n1C(C)C | 0 | 12 | 0 | 7.3 | 0 | 9.8 | 5.0
COc1cccc(NC(=O)Nc2ccc3c(c2)OCO3)c1 | 0 | 0 | 0 | 8.4 | 0 | 6.2 | 4.9
O=C(NCc1ccccc1)C1(C(=O)C2CC2)CC(c2ccccc2C(F)(F)F)=NO1 (stereo unspecified) | - | 0 | 0 | 0 | 0 | - | -
N[C@H](C(=O)N1CCC[C@@H]1C(=O)N1CCC2CCN(S(=O)(=O)c3ccccc3)CC21)c1ccccc1 (stereo partly specified) | - | 0 | 0 | 0 | 0 | - | -
SMILES | DAX1 inh-1 | hgDAF-12 ag | ssDAF-12 act | DAX1 inh-2 | hcDAF12 agonist | DAX1 conf | SF1 AF2mut Luc
Cc1cc(C)n2nc(C(=O)Nc3ccc4c(c3)OCCO4)nc2n1 | 0 | 0 | 0 | 6.0 | 0 | 5.6 | 0
O=C(COC(=O)c1ccccc1-n1cnnn1)c1ccc(F)cc1 | 0 | 0 | 0 | 7.7 | 0 | 7.5 | 5.6
CCCNC(=O)c1ccc2c(c1)S(=O)(=O)c1ccccc1C2=O | 0 | 0 | 0 | 0 | 0 | - | -
COC(=O)Nc1nc2ccc(C(=O)c3cccs3)cc2[nH]1 | 0 | 0 | 0 | 8.7 | 0 | 49 | 0
COc1ccc(S[C@]2(C(=O)N(C)C)CC(=O)N(C(=O)C3CC3)[C@@H]2c2ccc(OC)cc2)cc1 | - | 0 | 0 | 0 | 0 | - | -
C=CCNc1nc(NCc2ccc(NC(C)=O)cc2)c2sc(-c3ccccc3)cc2n1 | - | 12 | 2.0 | 6.4 | 0 | 7.8 | 5.7
Cn1c(=O)oc2cc(S(=O)(=O)N3CCN(CCO)CC3)ccc21 | - | 0 | 0 | 0 | 0 | - | -
CN(C)c1ccc(-c2csc(C(O)(c3ccccc3)C(F)(F)F)n2)cc1 (stereo unspecified) | - | 0 | 0 | 0 | 0 | - | -
Cc1nc([N+](=O)[O-])cn1CC(Cl)Cn1cc([N+](=O)[O-])nc1C | - | 0 | 0 | 0 | 0 | - | -
Cc1nn(-c2ccccc2)c2sc(C(=O)NCc3ccc4c(c3)OCO4)cc12 | - | 0 | 0 | 0 | 0 | - | -
COc1ccc(C(CNC(=O)c2cccc(NC(=O)c3cccs3)c2)N2CCCC2)cc1 (stereo unspecified) | 0 | 0 | 0 | 4.5 | 0 | 6.4 | 3.7
COC(=O)c1cc(-c2cc3ccccc3o2)c(=O)n2c1CCC2 | - | 0 | 0 | 0 | 0 | - | -
CC(C)[C@H](NC(=O)c1ccccc1)C(=O)OCC(=O)NCC1CCCO1 (stereo partly specified) | 0 | 0 | 0 | 0 | 0 | - | -
CCC[C@H]1[C@H](N)CC[C@@]23CCCN2C(=O)CCC[C@@H]13 | - | 0 | 0 | - | 0 | - | -
CC12CCC(=O)N1C(C(=O)NNC(=O)c1ccc(Br)cc1)CS2 (stereo unspecified) | 0 | 0 | 0 | 5.5 | 0 | 0 | 0
COc1ccc2c(c1)C1=NN(/C(C)=C\C(C)=O)C(c3ccccc3)C1CC2 (stereo unspecified) | 0 | 0 | 0 | 0 | 0 | - | -
Cc1ccc(N(C)S(=O)(=O)c2cccc(C(=O)Nc3nc4ccccc4[nH]3)c2)cc1 | 0 | 0 | 0 | 0 | 0 | - | -
CCN1CCN(c2ccc(NC(=O)c3ccc4c(c3)OCCO4)cc2C)CC1 | 0 | 11 | 0 | 7.9 | 0 | 11 | 5.2
Nc1c(C(=O)C2CC2)sc2nc3c(cc12)CCC3 | 0 | 11 | 0 | 4.7 | 0 | 9.8 | 10.0
CC(C)(C)c1ccc(C(=O)/C=C2\NC(=O)CS2)cc1 | 0 | 12 | 0 | 5.2 | 6.1 | 18 | 9.2
O=C(Nc1nc(-c2ccc3c(c2)OCCO3)cs1)C1CCCC1 | 5.8 | 0 | 0 | 4.7 | 0 | 12 | 3.9
CN(C)c1ccc(/C=N/NC(=O)c2ccccc2Cl)cc1 | 0 | 0 | 0 | 0 | 0 | - | -
O=C(NC(=S)NN1CCOCC1)c1cc(Br)ccc1Cl | 0 | 0 | 0 | 5.2 | 0 | 0 | 0
CN(C)S(=O)(=O)c1ccc(C(=O)NCC2(N3CCCCC3)CCCCC2)cc1 | 0 | 0 | 0 | 6.0 | 0 | 8.5 | 3.3
